The text below walks through data of PubChem BioAssay (NCATS).

Inconclusive results are not listed. Calls of active or inactive are those of the source. Calls come from the whole dose curve; as a rule, active = well fitted curve in the direction sought with a large enough effect; inconclusive = small, poorly fitted or top-dose-only effect, or another doubt; inactive = no such curve, though single readings can be large; an effect the other way counts as inactive or inconclusive.

The target of assay [1] is Calcium and integrin-binding protein 1 (Homo sapiens) (UniProt Q99828). The experiment in a line: Primary qHTS for Identification of Calcium Integrin Binding Protein 1 (CIB1) Competitor (AID 1508620).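 Note: GST tagged CIB1 binding a fluorescein labelled alphaIIb integrin peptide tracer; top concentration of the series differs between compounds.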 As to conditions: CIB1-GST / FITC-alphaIIb peptide fluorescence polarization; series mostly up to 114 µM. An outline of the steps: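 Fluorescence polarization competition: CIB1-GST (1 uM final) preincubated with compound 15 min at room temperature, then FITC-labeled alphaIIb peptide (100 nM final) added for another 15 min. Polarization read at Ex 480/Em 540.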
For orientation: Quantitative high-throughput screening tests each substance at several concentrations.

Assay [2] is described as follows: Primary qHTS for inhibitors of nuclear receptor binding SET domain protein 2 (NSD2) in an isogenic RCH-ACV NSD2 p.E1099K mutant (9B) (AID 1645876). Note: nearly all actives have a fitted effect of over 70% in size. Note: potency is the fitted concentration of half-maximal effect. The following applies: RCH-ACV NSD2 E1099K (9B) viability, CellTiter-Glo, 72 h; series mostly up to 44.9 µM.
Assay [3] can be described thus: Primary qHTS for inhibitors of nuclear receptor binding SET domain protein 2 (NSD2) in an RCH-ACV wild type WT cells (2C) (AID 1645877). Note: nearly all actives have a fitted effect of over 70% in size. Note: potency is the fitted concentration of half-maximal effect. The following applies: RCH-ACV (leukaemia line) NSD2 WT (2C) viability, CellTiter-Glo, 72 h; series mostly up to 44.9 µM.

Sequence of Calcium and integrin-binding protein 1 (Homo sapiens) (Q99828 whole entry, looked up): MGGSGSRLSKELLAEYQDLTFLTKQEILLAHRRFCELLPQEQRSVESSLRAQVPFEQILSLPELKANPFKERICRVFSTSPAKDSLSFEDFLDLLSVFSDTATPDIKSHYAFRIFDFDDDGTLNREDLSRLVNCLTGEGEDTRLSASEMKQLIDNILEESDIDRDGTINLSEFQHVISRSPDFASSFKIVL

Take `CNc1nc(Nc2ccc(C(=O)N3CCOCC3)cc2OC)nc2[nH]cc(Cl)c12`: the Potency result in assay [1] was “inactive”. Also, the Potency in assay [2] is 4.09 µM (active); in assay [3], 2.9 µM (active).
As to `O=C(Nc1ccnc(NC(=O)C2CC2)c1)c1c(Cl)cccc1Cl`, the Potency entry in assay [1] was “inactive”. For the same compound, the Potency in assay [2] and in assay [3] was 2.95 µM (active) throughout.
Regarding `C=C1CC[C@@H](O)[C@]2(C)C[C@H]3OC(=O)C(=C)[C@H]3CC12` (stereo partly drawn), the Potency result in assay [1] was “inactive”. Further, the Potency in assay [2] was 16.3 µM (active); in assay [3], 12.9 µM (active).
As to `CCn1c(-c2nonc2N)nc2c(C#CC(C)(C)O)ncc(OCC3CCCNC3)c21` (stereo not drawn), the Potency result in assay [1] was “inactive”. Besides, the Potency in assay [2] was 1.03 µM (active); in assay [3], 1.45 µM (active).
The matching figures for `COC1CC/C=C(\C)C(=O)Nc2cc(O)cc(c2)CC(C)CC(OC)C(O)C(C)/C=C(\C)C1OC(N)=O` (stereo not drawn): “inactive”, 2.52 µM (active) and 2.82 µM (active).
In the case of `CC(=O)O[C@H]1CC2C(COC(=O)CC(C)C)=CO[C@@H](OC(=O)CC(C)C)C2[C@]12CO2` (stereo partly drawn), the Potency result in assay [1] was “inactive”. The Potency in assay [2] was 7.96 µM (active); in assay [3], 3.55 µM (active).
Take `CCN1CCN(Cc2ccc(NC(=O)c3ccc(C)c(Oc4ncnc5[nH]c(C)cc45)c3)cc2C(F)(F)F)CC1`: the Potency entry in assay [1] was “inactive”. For the same compound, the Potency in assay [2] was 2.05 µM (active); in assay [3], 2.3 µM (active).
For `C#CCCCn1cc(-c2cccc3c2N[C@H](C)CC(=O)N3)cn1`, the Potency entry in assay [1] is “inactive”. Besides, the figures for the Potency in assay [2] and in assay [3] were 23 µM (active) and 14.5 µM (active), respectively.
Turning to `CN1CC[C@@H](c2c(O)cc(O)c3c(=O)cc(-c4ccc(C(F)(F)F)cc4Cl)oc23)[C@@H]1CO`, the Potency entry in assay [1] was “inactive”. Moreover, the Potency is 18.6 µM (active) in assay [2] and 16.6 µM (active) in assay [3].
For `CCc1c[nH]c2ncnc(N3CC[C@](N)(CNC(=O)c4ccc(F)cc4F)C3)c12`, the Potency result in assay [1] was “inactive”. For the same compound, the Potency in assay [2] is 1.63 µM (active); in assay [3] it was 3.65 µM (active).
For `NC(=O)c1ccccc1Nc1ccnc(Nc2cccc(O)c2)n1` the same measures were “inactive”, 0.742 µM (active) and 0.833 µM (active).
Regarding `COC(=O)Nc1cc(Nc2cc(NC3CC3)c3ncc(C#N)n3n2)c(Cl)c(N2CCN(C)CC2)c1`, the Potency entry in assay [1] is “inactive”. The Potency is 0.742 µM (active) in assay [2] and 0.372 µM (active) in assay [3].
For `COc1ccccc1C(=O)Nc1cccc(NC(=O)c2cccc(C)c2)c1` the same measures were “inactive”, “inactive” and “inactive”.
With `CC[C@@H](C)Nc1cc(C(=O)NC2CC3CCC(C2)N3c2ccc(C(=O)C3CC3)cn2)c(C)cc1C(N)=O` (stereo partly drawn), the Potency entry in assay [1] was “inactive”. Moreover, the Potency in assay [2] is 0.118 µM (active); in assay [3] it was 0.132 µM (active).
For the compound `C/C(=C\CCC(C)C1=CCC2(C)OC3=C(CC12)C(=O)C(O)CC3)CO` (stereo not drawn), the Potency result in assay [1], in assay [2] and in assay [3] was “inactive” each time.
On to `C=C1CC[C@@H](O)[C@]2(C)CC[C@H]3C(=C)C(=O)O[C@@H]3[C@@H]12`, for which the Potency entry in assay [1] is “inactive”. The Potency in assay [2] is 20.5 µM (active); in assay [3], 16.3 µM (active).
`C=C1C(=O)O[C@@H]2[C@H]1CC[C@H](C)[C@]1(CCC(=O)O1)C2(C)O` (stereo partly drawn): in assay [1], the Potency entry is “inactive”. For the same compound, the Potency in assay [2] is 20.5 µM (active); in assay [3] it was 14.5 µM (active).
With `CC1=CC2/C=C(\C)CCC(O)C(=O)C(O)CC(=O)C23C(=O)NC(CC(C)C)C3C1C` (stereo not drawn), the Potency entry in assay [1] is “inactive”. Moreover, the Potency in assay [2] was 11.2 µM (active); in assay [3], 6.32 µM (active).
For `COc1cc([C@H]2O[C@H](c3cc(OC)c4c(c3)OCO4)[C@H](C)[C@H]2C)cc(OC)c1OC`, the Potency result in assay [1] is “inactive”. Further, the Potency in assay [2] and in assay [3] was 3.55 µM (active) each time.
`CC(=O)O[C@H]1CC(C)(C)CC2[C@]13CO[C@@]21CCC2[C@@]4(C)CC[C@H](O[C@@H]5OC[C@H](O[C@@H]6O[C@H](CO)[C@@H](O)[C@H](O)[C@H]6O[C@@H]6OC[C@@H](O)[C@H](O)[C@H]6O)[C@H](O)[C@H]5O[C@@H]5O[C@H](CO)[C@@H](O)[C@H](O)[C@H]5O)[C@@](C)(CO)C4CC[C@@]2(C)[C@]1(C)C[C@H]3O` (stereo partly drawn): the Potency entry in assay [1] is “inactive”. The Potency in assay [2] was 2.45 µM (active); in assay [3] it was 3.88 µM (active).
For `COc1cc(C(C)C)c(Oc2cnc(N)nc2N)cc1I`, the Potency result in assay [1] is “inactive”. Moreover, the Potency in assay [2] and in assay [3] was 16.3 µM (active) in each case.
As for `C=C1C(=O)OC2/C=C(/C)C3=CC(=O)C(C)(CC(OC(=O)/C(C)=C/COC(C)=O)C12)O3` (stereo not drawn), the Potency result in assay [1] is “inactive”. Besides, the Potency in assay [2] is 1.12 µM (active); in assay [3], 0.399 µM (active).
In the case of `C=CC(=O)N1CCCN(c2cc(NCCC(=O)O)nc(-c3ccccn3)n2)CC1`, the Potency result in assay [1], in assay [2] and in assay [3] was “inactive” throughout.
In the case of `COc1cc(O)cc(OC2OC(CO)C(O)C(O)C2O)c1` (stereo not drawn), the Potency result in assay [1], in assay [2] and in assay [3] was “inactive” in each case.
For `C=C(COC(=O)C(O)C(O)CN)C12OC1C1(C)C(=CC2=O)C(O)C(O)CC1C` (stereo not drawn), the Potency result in assay [1], in assay [2] and in assay [3] was “inactive” throughout.
On to `CS(=O)(=O)c1ccc(Oc2cc(F)cc(C#N)c2)c2c1[C@H](O)C(F)(F)C2`, for which the Potency result in assay [1], in assay [2] and in assay [3] was “inactive” throughout.
